Measured values from PubChem BioAssay AID720522 (National Center for Advancing Translational Sciences (NCATS), 2013).
The whole screen tested about 1,400 compounds, of which about 60 (4%) were called active. Another 7% or so got no clear call; they are omitted. The list is a sample of the results. Values without a mark were called inactive. The call rests on the fitted dose curve; in most records, active means well fitted inhibition curve with a large enough effect; inconclusive means small, poorly fitted or top-dose-only effect; inactive means flat fitted curve, though single readings scatter.

biological target: Luciferin 4-monooxygenase (Photinus pyralis) (UniProt P08659); experiment: Nrf2 qHTS screen for inhibitors: Purified Fluc Biochemical Counterscreen for Hit Validation; settings: purified firefly luciferase, luminescence inhibition; series mostly up to 57.5 µM; activity change, negative = inhibition: at the top concentration; further: nearly all actives have a fitted effect of over 65% in size
Text: Nrf2 is a transcription factor that maintains cellular redox homoestasis and protects cells from xenobiotics. Nrf2 binds to the antioxidant response element (ARE) to induce gene expression of a broad spectrum of genes that encode for antioxidants. […] Finding a small molecule that act as an inhibitor of Nrf2 function would represent a novel therapeutic target that could lead to improvement in survival of patients undergoing chemo- and/or radio- therapy.
A biochemical assay in 1536 well format was developed and utilized to remove compounds that inhibit the luciferase reporter (Fluc) rather than the Nrf2 enzyme. Inhibition of this assay = false positive inhibition of Nrf2.
NIH Chemical Genomics Center [NCGC]
NIH Molecular Libraries Probe Centers Network [MLPCN]
Assay Submitter (PI): Shyam Biswal, Johns Hopkins University
[1] Shibata T., et al., Genetic alteration of Keap1 confers constitutive Nrf2 activation and resistance to chemotherapy in gallbladder cancer. Gastroenterology, 2008.
[2] Sjoblom T., et al., The consensus coding sequences of human breast and colorectal cancers. Science, 2006.
Three microliter of substrate solution containing 50mM Tris acetate, 13.3 mM Mg-acetate, 0.01mM ATP, 0.01% Tween, 0.05% BSA and 0.01mM D-Luciferin (Sigma, #L9504) was dispensed into 1536 well white solid bottom assay plate (Greiner Bio, #789173-F). Twenty-three nanoliter of compounds dissolved in DMSO at different concentrations was added to the plate using a Kalypsys 1536-pin tool. Then 1 uL of firefly luciferase reagent containing 50mM Tris-acetate and 0.04uM P. pyralis luciferase (Sigma, #L9506) was added. The final DMSO concentration was maintained at 0.56%. Luminescence signal was acquired using the PerkinElmer Viewlux plate reader after incubation at room temperature for 10 minutes.
On the % scale 0 is the no-effect control and ±100 the full control effect; potency means the concentration at half of the fitted maximal effect.

Chain of Luciferin 4-monooxygenase (Photinus pyralis) (P08659 whole entry, looked up): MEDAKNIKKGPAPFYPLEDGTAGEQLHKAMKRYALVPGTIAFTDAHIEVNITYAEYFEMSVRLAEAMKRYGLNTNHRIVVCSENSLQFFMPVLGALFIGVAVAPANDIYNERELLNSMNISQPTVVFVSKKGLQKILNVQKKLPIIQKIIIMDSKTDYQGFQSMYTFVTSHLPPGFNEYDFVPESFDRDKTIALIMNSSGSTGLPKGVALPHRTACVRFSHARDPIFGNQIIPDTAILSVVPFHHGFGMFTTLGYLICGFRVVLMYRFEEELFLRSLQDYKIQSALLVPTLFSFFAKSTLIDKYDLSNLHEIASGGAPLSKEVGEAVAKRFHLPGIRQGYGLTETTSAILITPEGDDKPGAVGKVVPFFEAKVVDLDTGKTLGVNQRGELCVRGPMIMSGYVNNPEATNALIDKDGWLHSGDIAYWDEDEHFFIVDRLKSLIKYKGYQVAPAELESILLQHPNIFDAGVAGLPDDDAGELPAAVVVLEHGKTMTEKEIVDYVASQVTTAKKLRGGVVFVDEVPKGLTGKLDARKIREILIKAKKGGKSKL

Row | SMILES | activity change, negative = inhibition [%] | Potency
1 | CC(C)Cn1c(N)c(C(=O)COC(=O)CN2C(=O)C3CC=CCC3C2=O)c(=O)n(C)c1=O (stereo not given) | 0.523 | 
2 | Cc1cc(C)c(-c2csc(NC(=O)CCCc3nc4ccccc4c(=O)[nH]3)n2)c(C)c1 | 1.65 | 
3 | Cc1cccc(N2CCN(C(=O)CCS(=O)(=O)c3ccc4c(c3)NC(=O)C(C)S4)CC2)c1C (stereo not given) | 2.31 | 
4 | CC1CCCN(S(=O)(=O)c2ccc(C(=O)Nc3nnc(-c4ccncc4)o3)cc2)C1 (stereo not given) | 2.31 | 
5 | CC(=O)N1CCCc2cc(S(=O)(=O)N3CCCC(C(=O)N4CCN(c5cccc(Cl)c5)CC4)C3)ccc21 (stereo not given) | -0.273 | 
6 | O=C1C=C(c2ccnc3cc(Cl)ccc23)C[C@@H](c2ccc3c(c2)OCO3)C1 | -0.462 | 
7 | O=c1[nH]c(SCc2cccc(F)c2)nc2ccccc12 | -12.6 | 
8 | Cc1cc(C(=O)NC2CCCc3c2cnn3-c2cccc(C)c2C)c(C)o1 (stereo not given) | -15.8 | 
9 | CCCN(c1ccc(C(C)C)cc1)S(=O)(=O)c1c(C)[nH]c(=O)[nH]c1=O | -1.53 | 
10 | O/N=C(\C[n+]1ccccc1)c1ccc(Br)cc1 | -0.184 | 
11 | O=C(Nc1ccncc1)c1c(F)cccc1F | 0.655 | 
12 | CC(=NNC(=S)N1CCCCCC1)c1ccccn1 |  | 12 µM (active)
13 | CC1CCN(S(=O)(=O)c2ccc(NC(=O)C3CC(=O)N(c4ccccc4)C3)cc2)CC1 (stereo not given) | -0.62 | 
14 | Cc1ccc(NC(=O)C2CC(=O)N(c3ccc4c(c3)OCCO4)C2)cc1S(=O)(=O)N1CCCCCC1 (stereo not given) | -12.3 | 
15 | O=C(CSc1nnc2c(n1)[nH]c1ccccc12)NC1CCCCC1 | -1.71 | 
16 | CC(=O)N1c2ccc(S(=O)(=O)N3CCCC(C(=O)NCc4ccc(Cl)cc4)C3)cc2CC1C (stereo not given) | -0.0313 | 
17 | COc1ccc(N2CCN(C(=O)CSCc3nc(-c4ccccc4Cl)oc3C)CC2)cc1 | 0.323 | 
18 | C=CCC1(CC=C)CCCN1C(=O)c1cc(COc2ccc(-n3cncn3)cc2)on1 | 0.848 | 
19 | O=C(CCC(=O)N1CCN(S(=O)(=O)c2ccc(Cl)cc2)CC1)NCc1cccc(C(F)(F)F)c1 | 2.67 | 
20 | COc1ccc(CCNC(=O)c2ccc(CS(=O)(=O)c3ccc(Br)cc3)o2)cc1OC | -8.22 | 

Row | SMILES | activity change, negative = inhibition [%] | Potency
21 | CCCCNc1nc2c(c(=O)n(C)c(=O)n2C)n1Cc1cccc(OC)c1 | 2.33 | 
22 | CCCOc1ccc(C(=O)Nc2ccc3oc(-c4cccc(Cl)c4Cl)nc3c2)cc1 | 0.869 | 
23 | O=C(CC(O)(C(F)(F)F)C(F)(F)F)Nc1ccc(Cl)c(Cl)c1 | 1.69 | 
24 | COc1ccc(CC(=O)Nc2nc(-c3ccc(F)c(F)c3)cs2)cc1OC | -1.67 | 
25 | CNC(=O)c1cccc2nc3ccccc3nc12 | 1.57 | 
26 | CN(Cc1cccnc1)C(=O)c1cc(COc2ccc3ncccc3c2)on1 | -3.7 | 
27 | CC1(C)CC(N2CCN(C(c3ccccc3)c3ccccc3)CC2)=CC(=[N+]2CCCCC2)C1 | -16 | 
28 | O=C(OCCOc1ccccc1Cl)c1cc(S(=O)(=O)N2CCCCC2)ccc1N1CCOCC1 | 2.03 | 
29 | CC(=O)OC(C)C[N+](C)(C)C (stereo not given) | -2.04 | 
30 | Cc1oc2c(F)c(F)c(F)c(F)c2c1S(=O)(=O)Nc1cccc(C(F)(F)F)c1 | -1.25 | 
31 | CC1(C)O[C@@H]2CC3C4C[C@H](F)C5=CC(=O)C=CC5(C)C4C(O)CC3(C)[C@]2(C(=O)CO)O1 (stereo not given in full) | -1.87 | 
32 | Cn1nccc1C(=O)NC1CCCc2c1cnn2-c1ccc(F)cc1F (stereo not given) | 2.08 | 
33 | CC[C@H]1CN2CCc3cc(OC)c(OC)cc3[C@@H]2C[C@@H]1C[C@H]1NCCc2cc(OC)c(OC)cc21 | 0.375 | 
34 | CCCOc1ccc(Cc2c(Cl)nc(SC)nc2NC)cc1 | -1.64 | 
35 | CN(C)c1ccc(/C=C/c2sc3ccccc3[n+]2CCCCBr)cc1 | 2.47 | 
36 | Cc1ccc(S(=O)(=O)N2C[C@@H]3CCCC[C@@H]3[C@@H](C)[C@H]2c2cn(Cc3ccccc3)c3ccc(F)cc23)cc1 | 2 | 
37 | Cc1cc(C)cc(NS(=O)(=O)c2ccc(Oc3ncc(C(F)(F)F)cc3Cl)cc2)c1 | 1.28 | 
38 | CCNS(=O)(=O)c1ccc(CCC(=O)N2CCN(c3cc(Cl)ccc3C)CC2)cc1 | 2.95 | 
39 | COc1ccc(CCNc2cc(N3CCN(C(=O)c4ccccc4OC)CC3)ccc2[N+](=O)[O-])cc1OC | -10.5 | 
40 | CCOC(=O)c1cnc(-n2nc(C)cc2C)nc1NNc1cc(C)nc(-c2ccccc2)n1 | 4.06 | 

Row | SMILES | activity change, negative = inhibition [%] | Potency
41 | CCC(C)N1C(=O)S/C(=C/c2ccc(Sc3nc4ccccc4[nH]3)o2)C1=O (stereo not given) | -3.17 | 
42 | CC(=O)N1c2ccc(S(=O)(=O)N3CCCC(C(=O)Nc4cccc(Cl)c4)C3)cc2CC1C (stereo not given) | 2.21 | 
43 | COc1ccc(C(=O)C[n+]2ccc(N)c(C)c2C)cc1 | -0.956 | 
44 | COc1cccc(-c2nnc(NC(=O)c3ccc(S(=O)(=O)N(CC(C)C)CC(C)C)cc3)o2)c1 | -0.563 | 
45 | Cc1nc(N2CCOCC2)c2c(C)c(C(=O)Nc3ccc(C(F)(F)F)cc3)sc2n1 | -11.7 | 
46 | COCCn1c(SCC(=O)Nc2ccccc2F)nc2c(c1=O)SCC2 | -0.508 | 
47 | COc1cccc(-c2nc(CS(=O)(=O)CC(=O)N3CCN(c4cc(C)ccc4C)CC3)c(C)o2)c1 | -16.5 | 
48 | COc1ccc(OC)c(Cc2cnc3nc(N)nc(N)c3c2C)c1 | -2.63 | 
49 | Cc1ccc(NS(=O)(=O)c2cccs2)cc1S(=O)(=O)N1CCCCCC1 | -0.678 | 
50 | CCCCCCCCn1c2c(c(=N)c3c1CCC3)CCCC2 | 1.69 | 
51 | N#CC(C#N)=CN=c1ccn(Cc2ccc(Cl)cc2Cl)cc1 | -2.69 | 
52 | Cc1csc[n+]1CCC1CCCCC1 | -0.381 | 
53 | OCCCNc1nccc(-c2cc(Nc3cccc(Cl)c3)ncn2)n1 | -22.4 | 
54 | Cc1c(Cl)cccc1NC(=O)Cn1cc(C(=O)c2cccs2)c2ccccc21 | -11.4 | 
55 | CCOc1ccc(S(=O)(=O)N2CCCCC2)cc1NC(=O)CN1CCCC1c1cccs1 (stereo not given) | -0.627 | 
56 | Cc1ccc(S(=O)(=O)N2CCN(c3ncnc4ccccc34)CC2)cc1 |  | inactive
57 | CC(=O)Nc1ccc(Nc2c3ccccc3nc3ccccc23)cc1 | -10.2 | 
58 | C[n+]1ccc(/C=C/c2c[nH]c3ccccc23)cc1 | 2.78 | 
59 | O=C(Nc1ccc(Br)cn1)C1CCN(S(=O)(=O)c2cccs2)CC1 | 1.61 | 
60 | O=C(CN1C(=O)c2ccccc2S1(=O)=O)N1CCc2ccccc21 |  | 4.26 µM (active)
